About 83,000 compounds went through this panel and 20% of them were active in at least one assay; those are over-represented in the sample as a whole.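 The endpoint reported here, percent growth, reads 100 for growth as untreated, 0 for no net growth and -100 for all cells dead.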 Unmarked numbers belong to inactive results. The source made the active and inactive calls. The calls were made as follows: active = growth percent below 10; inactive = the rest.

Test systems include DU-145 prostate; K-562 leukemia; MALME-3M melanoma; MDA-MB-231 breast; RXF 393 renal; SF-268 CNS; SF-295 CNS; SF-539 CNS; UACC-257 melanoma; M14 melanoma.
What all share (assay): NCI-60 one-dose screen, 48 h (100 = growth as untreated, 0 = no growth, -100 = all killed)
Common to all, as to conditions: 10 µM

On to `CCOC(=O)c1sc(Nc2ncccn2)nc1-c1ccccn1`, for which the growth in the test with DU-145 prostate was 92.3%; with K-562 leukemia, 108%; in the test with MALME-3M melanoma it was 107%; in the test on MDA-MB-231 breast, 86.7%; with RXF 393 renal it was 104%; with SF-268 CNS it was 80.6%. The growth with SF-295 CNS was 84.2%; with SF-539 CNS, 99.3%; with UACC-257 melanoma, 100%; in the test on M14 melanoma it was 81.9%.
Turning to `O=C(NCCCl)c1cc(Cl)cc(Cl)c1`, the growth in the test with DU-145 prostate was 111%; in the test on K-562 leukemia, 101%; in the test with MALME-3M melanoma, 97.8%; in the test with MDA-MB-231 breast, 121%; with RXF 393 renal it was 114%; with SF-268 CNS, 112%. Moreover, the growth in the test on SF-295 CNS is 92.4%; with SF-539 CNS, 101%; with UACC-257 melanoma it was 91.8%; in the test with M14 melanoma it was 116%.
As for `O=C(CCCC(=O)N/N=C/c1cc(Cl)ccc1O)N/N=C\c1cc(Cl)ccc1O`, the growth was 42.9% with DU-145 prostate; 13.9% with K-562 leukemia; 31.2% in the test on MALME-3M melanoma; 37.5% in the test on MDA-MB-231 breast; 39.2% in the test on RXF 393 renal; 26.4% with SF-268 CNS. Besides, the growth in the test with SF-295 CNS is -5.9% (active); in the test with SF-539 CNS, 14.1%; in the test with UACC-257 melanoma, -1.55% (active); with M14 melanoma it was 12.9%.
As to `O=S(=O)(NCCO)c1ccc(OCCOc2ccc(S(=O)(=O)NCCO)cc2)cc1`, the growth in the test on DU-145 prostate is 107%; in the test on K-562 leukemia, 106%; in the test with MALME-3M melanoma, 87%; in the test with MDA-MB-231 breast it was 89.6%; in the test with RXF 393 renal, 102%; in the test with SF-268 CNS, 102%. Besides, the growth in the test on SF-295 CNS is 98.1%; in the test on SF-539 CNS, 94.4%; with UACC-257 melanoma, 95%; with M14 melanoma it was 102%.
As for `O=C(COc1ccc(Cl)cc1Cl)Oc1coc(CSc2nc3ccccc3s2)cc1=O`, the growth in the test with DU-145 prostate was 106%; in the test with K-562 leukemia, 83%; with MALME-3M melanoma it was 93.4%; in the test with MDA-MB-231 breast, 86.8%; in the test on SF-268 CNS, 102%; with SF-295 CNS, 105%. Also, the figures for the growth in the test on SF-539 CNS, in the test with UACC-257 melanoma and with M14 melanoma were 98.6%, 27.3% and 110%, respectively.
Take `CC1(C)CNC(=O)N1`: the growth in the test on DU-145 prostate is 110%; with K-562 leukemia, 98.1%; in the test with MALME-3M melanoma, 95.2%; in the test on MDA-MB-231 breast, 100%; in the test on RXF 393 renal, 108%; in the test on SF-268 CNS, 103%. The growth with SF-295 CNS was 98.7%; in the test with SF-539 CNS it was 98.9%; with UACC-257 melanoma it was 99.8%; with M14 melanoma, 94.1%.
As to `COc1ccc2nc(/C=C/c3ccc(N(C)C)cc3)sc2c1`, the growth in the test on DU-145 prostate is 111%; in the test on K-562 leukemia, 73.5%; in the test with MALME-3M melanoma it was 97.4%; in the test on MDA-MB-231 breast, 95.6%; in the test on SF-268 CNS, 102%; with SF-295 CNS it was 93.1%. The results for the growth in the test with SF-539 CNS, in the test on UACC-257 melanoma and with M14 melanoma were 103%, 119% and 103%, respectively.
For the molecule `N#Cc1c2c([nH]c(=O)c1C(N)=O)CCCCC2`, the growth in the test with DU-145 prostate was 115%; in the test with K-562 leukemia it was 113%; in the test on MALME-3M melanoma, 90.5%; in the test on MDA-MB-231 breast it was 102%; in the test on RXF 393 renal, 108%; in the test with SF-268 CNS, 103%. Further, the growth in the test on SF-295 CNS was 101%; in the test on SF-539 CNS, 95.1%; with UACC-257 melanoma, 96.7%; with M14 melanoma, 95.6%.
For the molecule `COc1ccc(-c2nnc(SC/C(=N\O)c3ccccc3)o2)cc1`, the growth is 100% in the test with DU-145 prostate; 94.2% in the test with K-562 leukemia; 109% with MALME-3M melanoma; 92.3% in the test with MDA-MB-231 breast; 120% in the test with RXF 393 renal; 95.8% with SF-268 CNS. Moreover, the growth in the test on SF-295 CNS was 101%; with SF-539 CNS, 92.7%; in the test on UACC-257 melanoma it was 121%; in the test with M14 melanoma it was 104%.
Take `CCOC(=O)c1c(C)n(-c2ccc(Cl)cc2)c2ccc(OC(=O)/C=C/c3ccccc3)cc12`: the growth in the test with DU-145 prostate was 91%; in the test on K-562 leukemia it was 25.4%; in the test with MALME-3M melanoma, 72.9%; in the test on MDA-MB-231 breast, 63.4%; with RXF 393 renal it was 73.7%; in the test with SF-268 CNS, 94.1%. The growth in the test with SF-295 CNS is 79.4%; in the test on SF-539 CNS, 92.7%; in the test on UACC-257 melanoma, 84.2%; in the test with M14 melanoma, 83.1%.
Consider `CC(=O)OC1Oc2ccccc2-c2oc(=O)c(-c3cc(=O)oc4cc(O)ccc34)cc21` (configuration not stated), for which the growth is 78.3% with DU-145 prostate; 33.2% in the test on K-562 leukemia; 68.9% in the test with MALME-3M melanoma; 86.3% in the test with MDA-MB-231 breast; 97.1% with SF-268 CNS; 73.6% in the test with SF-295 CNS. The growth in the test with SF-539 CNS is 89%; with UACC-257 melanoma it was 80.1%; with M14 melanoma, 72.1%.
With `NC(N)=NS(=O)(=O)c1ccc(Nc2ccc3nnc(-c4ccncc4)n3n2)cc1`, the growth with DU-145 prostate is 111%; in the test on K-562 leukemia it was 95.3%; in the test with MALME-3M melanoma it was 98.1%; with MDA-MB-231 breast, 102%; in the test with RXF 393 renal it was 106%; in the test on SF-268 CNS, 102%. Besides, the growth in the test with SF-295 CNS is 116%; with SF-539 CNS, 100%; in the test on UACC-257 melanoma it was 127%; with M14 melanoma, 105%.
`COc1cc(C)c2sc3ccccc3c(=O)c2c1NCCN(C)C`: the growth is 77.1% in the test on DU-145 prostate; -1.18% (active) in the test with K-562 leukemia; 38.9% with MALME-3M melanoma; 27.9% in the test on MDA-MB-231 breast; 59.3% with RXF 393 renal; 61.3% in the test on SF-268 CNS. Moreover, the growth is 53.6% with SF-295 CNS, 66.7% with SF-539 CNS, -22.8% (active) with UACC-257 melanoma and 24% in the test with M14 melanoma.
Turning to `O=C(c1ccc(Cl)cc1)c1no[n+]([O-])c1C(=O)c1ccc(Cl)cc1`, the growth is 94.1% with DU-145 prostate; 5.95% (active) in the test with K-562 leukemia; -76.2% (active) in the test on MALME-3M melanoma; 124% in the test on MDA-MB-231 breast; 44.6% in the test with RXF 393 renal; 102% in the test with SF-268 CNS. The growth with SF-295 CNS is 83.8%; with SF-539 CNS, 98.5%; with UACC-257 melanoma, 104%; in the test with M14 melanoma it was 92.5%.
